PubChem BioAssay (NCATS)
Records with an inconclusive call do not appear. The list shows a part of the results. Where a call stands in place of a potency, no number is given. Active and inactive are the calls of the source. The call rests on the fitted dose curve; in most records, active means well fitted curve in the direction sought with a large enough effect; inconclusive means small, poorly fitted or top-dose-only effect, or another doubt; inactive means no such curve, though single readings can be large; an effect the other way counts as inactive or inconclusive.

What was measured:
[1] = Counterscreen for APE1 Inhibitors: Fluorescent Dye Displacement Assay (AID 2564);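 further: loss of thiazole orange fluorescence as the dye is displaced from duplex DNA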
Summary of the method: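 Signal: ThO fluorescence (ex 480 nm/em 540 nm) on binding 50 nM dsDNA; displacement by test compound reduces it. Conditions: 250 nM dye, 50 mM Tris-HCl pH7.5, 2 mM MgCl2, 50mM NaCl, 0.01% Tween-20.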

[2] = tested on: 7G8; experiment: qHTS profiling for inhibitors of Plasmodium falciparum proliferation (AID 504749); further: nearly all actives have a fitted effect of over 60% in size; further: potency means the concentration at half of the fitted maximal effect; conditions: P. falciparum in erythrocytes, SYBR Green DNA, 72 h; series mostly up to 28.7 µM
Summary of the method: (§1)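 SYBR Green fluorescence (ex 485 nm, em 535 nm) reports parasite DNA after 72 h compound exposure of infected red cells at 0.3% parasitemia, 2.5% hematocrit; signal normalized to 0.29 uM artemisinin and vehicle wells.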

[3] = tested on: AA1029; experiment: as above; conditions: P. falciparum in erythrocytes, SYBR Green DNA, 72 h; series mostly up to 28.7 µM
Summary of the method: as §1

[4] = tested on: CP191; experiment: as above; conditions: P. falciparum in erythrocytes, SYBR Green DNA, 72 h; series mostly up to 28.7 µM
Summary of the method: as §1

[5] = tested on: CP211; experiment: as above; conditions: P. falciparum in erythrocytes, SYBR Green DNA, 72 h; series mostly up to 28.7 µM
Summary of the method: as §1

[6] = tested on: CP215; experiment: as above; conditions: P. falciparum in erythrocytes, SYBR Green DNA, 72 h; series mostly up to 28.7 µM
Summary of the method: as §1

[7] = tested on: CP217; experiment: as above; conditions: P. falciparum in erythrocytes, SYBR Green DNA, 72 h; series mostly up to 28.7 µM
Summary of the method: as §1

[8] = tested on: CP250; experiment: as above; conditions: P. falciparum in erythrocytes, SYBR Green DNA, 72 h; series mostly up to 28.7 µM
Summary of the method: as §1

[9] = tested on: CP252; experiment: as above; conditions: P. falciparum in erythrocytes, SYBR Green DNA, 72 h; series mostly up to 28.7 µM
Summary of the method: as §1

[10] = tested on: CP256; experiment: as above; conditions: P. falciparum in erythrocytes, SYBR Green DNA, 72 h; series mostly up to 28.7 µM
Summary of the method: as §1

[11] = tested on: CP291; experiment: as above; conditions: P. falciparum in erythrocytes, SYBR Green DNA, 72 h; series mostly up to 28.7 µM
Summary of the method: as §1

[12] = tested on: CP297; experiment: as above; conditions: P. falciparum in erythrocytes, SYBR Green DNA, 72 h; series mostly up to 28.7 µM
Summary of the method: as §1

[13] = tested on: CP315; experiment: as above; conditions: P. falciparum in erythrocytes, SYBR Green DNA, 72 h; series mostly up to 28.7 µM
Summary of the method: as §1

[14] = tested on: DIV14; experiment: as above; conditions: P. falciparum in erythrocytes, SYBR Green DNA, 72 h; series mostly up to 28.7 µM
Summary of the method: as §1

[15] = tested on: DIV17; experiment: as above; conditions: P. falciparum in erythrocytes, SYBR Green DNA, 72 h; series mostly up to 28.7 µM
Summary of the method: as §1

[16] = tested on: FAB9; experiment: as above; conditions: P. falciparum in erythrocytes, SYBR Green DNA, 72 h; series mostly up to 28.7 µM
Summary of the method: as §1

[17] = tested on: ICS; experiment: as above; conditions: P. falciparum in erythrocytes, SYBR Green DNA, 72 h; series mostly up to 28.7 µM
Summary of the method: as §1

[18] = tested on: JCK; experiment: as above; conditions: P. falciparum in erythrocytes, SYBR Green DNA, 72 h; series mostly up to 28.7 µM
Summary of the method: as §1

[19] = tested on: N140; experiment: as above; conditions: P. falciparum in erythrocytes, SYBR Green DNA, 72 h; series mostly up to 28.7 µM
Summary of the method: as §1

[20] = tested on: TAB113; experiment: as above; conditions: P. falciparum in erythrocytes, SYBR Green DNA, 72 h; series mostly up to 28.7 µM
Summary of the method: as §1

Row | SMILES | outcome [1] | Potency [2] | Potency [3] | Potency [4] | Potency [5] | Potency [6] | Potency [7] | Potency [8] | Potency [9] | Potency [10] | Potency [11] | Potency [12] | Potency [13] | Potency [14] | Potency [15] | Potency [16] | Potency [17] | Potency [18] | Potency [19] | Potency [20]
1 | C=CCn1c(=S)[nH]c2scc(-c3ccco3)c2c1=O | inactive | – | – | – | – | – | – | – | – | – | – | – | – | – | – | – | – | – | – | –
2 | Cc1c(C(=O)O)c(O)cc2c1C(=O)c1c(O)c([C@H]3O[C@H](CO)[C@@H](O)[C@H](O)[C@H]3O)c(O)c(O)c1C2=O | – | inactive | inactive | inactive | inactive | inactive | inactive | inactive | inactive | inactive | inactive | inactive | inactive | inactive | inactive | inactive | inactive | inactive | inactive | inactive
3 | O=c1nc2s/c(=C\c3ccco3)c(=O)n2nc1Cc1ccccc1 | inactive | – | – | – | – | – | – | – | – | – | – | – | – | – | – | – | – | – | – | –
4 | Cc1cc(C)c2nc(-c3ccco3)cc(C(=O)O)c2c1 | inactive | – | – | – | – | – | – | – | – | – | – | – | – | – | – | – | – | – | – | –
5 | Cc1ccc(Cc2cnc(N)s2)o1 | inactive | – | – | – | – | – | – | – | – | – | – | – | – | – | – | – | – | – | – | –
6 | N/C(=N\OC(=O)Nc1ccccc1)c1ccno1 | inactive | – | – | – | – | – | – | – | – | – | – | – | – | – | – | – | – | – | – | –
7 | Cc1ccc(-c2nc(SCC(=O)Nc3ccccc3OC(F)F)c3c(C)c(C(=O)O)sc3n2)cc1 | inactive | – | – | – | – | – | – | – | – | – | – | – | – | – | – | – | – | – | – | –
8 | NS(=O)(=O)c1cc2c(cc1Cl)N[C@H](Cc1ccccc1)NS2(=O)=O | – | inactive | inactive | inactive | inactive | inactive | inactive | inactive | inactive | inactive | inactive | inactive | inactive | inactive | inactive | inactive | inactive | inactive | inactive | inactive
9 | CC(C)(C)NC[C@@H](O)c1ccc(O)c(CO)n1 | – | inactive | inactive | inactive | inactive | inactive | inactive | inactive | inactive | inactive | inactive | inactive | inactive | inactive | inactive | inactive | inactive | inactive | inactive | inactive
10 | CN(C)[C@H]1C(=O)C(C(=O)NCN2CCCC2)=C(O)[C@]2(O)C(=O)C3=C(O)c4c(O)cccc4[C@](C)(O)[C@H]3C[C@H]12 | – | inactive | inactive | inactive | inactive | inactive | inactive | inactive | inactive | inactive | inactive | inactive | inactive | inactive | inactive | inactive | inactive | inactive | inactive | inactive
11 | Cc1cn([C@H]2C[C@H](N=[N+]=[N-])[C@H](CO)O2)c(=O)[nH]c1=O | – | inactive | inactive | inactive | inactive | inactive | inactive | inactive | inactive | inactive | inactive | inactive | inactive | inactive | inactive | inactive | inactive | inactive | inactive | inactive
12 | O=C(O)[C@@H](S)[C@H](S)C(=O)O | – | 5.01 µM (active) | 10 µM (active) | 8.91 µM (active) | 6.75 µM (active) | 9.53 µM (active) | 6.31 µM (active) | 7.08 µM (active) | 10 µM (active) | 7.94 µM (active) | 12 µM (active) | 15.1 µM (active) | 15.1 µM (active) | 8.49 µM (active) | 13.5 µM (active) | 11.2 µM (active) | 8.91 µM (active) | 11.2 µM (active) | 7.94 µM (active) | 11.2 µM (active)
13 | C[C@]12CC[C@H]3c4ccc(O)cc4CC[C@@H]3[C@H]1CC[C@@H]2OC(=O)CCC1CCCC1 | – | 4.47 µM (active) | inactive | – | inactive | inactive | inactive | inactive | inactive | inactive | inactive | inactive | inactive | 9.53 µM (active) | 10.7 µM (active) | inactive | 3.16 µM (active) | inactive | 12.6 µM (active) | –
